Source: PubChem BioAssay (National Center for Advancing Translational Sciences (NCATS))
Only some compounds are listed: those with a hit (about 18% of all), similar ones and a draw of the others.
DT40 TDP1 no CPT – qHTS for Inhibitors of human tyrosyl-DNA phosphodiesterase 1 (TDP1): qHTS in cells in absence of CPT; Potency, µM (titrated, usually from 46.2 µM), inactives show at the highest dose activity change, negative = growth inhibition, most hits filed as inhibitors; AID 686978, 2013; DT40 Tdp1-/- hTDP1 cells, no CPT, ATP luminescence, 48 h; hit rate 15% among 420,000; further: nearly all actives have a fitted effect of over 55% in size
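Readout: luminescence from CellTiter-Glo after 30 min in the dark at RT. Cells: DT40 Tdp1-/- with stable hTDP1, 400/well. Exposure: compounds alone, ≥48 hr, 37 °C.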
DT40 TDP1 CPT – qHTS for Inhibitors of human tyrosyl-DNA phosphodiesterase 1 (TDP1): qHTS in cells in presence of CPT | chicken DT40 Tdp1-/-;hTDP1 cells + 20 nM CPT, ATP luminescence, 48 h | Potency, µM (doses to about 46.2 µM), inactives show top-dose activity change, negative = growth inhibition, actives largely listed as inhibitors | hit rate 12% among 420,000 | AID 686979, 2013; further: nearly all actives have a fitted effect of over 55% in size
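Chicken DT40 Tdp1-/- cells complemented with human TDP1, 400 cells/well, exposed to compounds plus 20 nM camptothecin for at least 48 h at 37 C; viability read as ATP content by CellTiter-Glo luminescence.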
KAT2A inh – qHTS Assay for Inhibitors of GCN5L2 | hit rate 0.21% among 390,000 | Potency, µM (titrated, usually from 58.9 µM), for inactives: at the top dose activity change, negative = inhibition, most hits filed as inhibitors | GCN5L2 HAT assay, ThioGlo1 CoA-SH fluorescence | AID 504327, 2011
Target sequence (Q92830 whole entry, looked up): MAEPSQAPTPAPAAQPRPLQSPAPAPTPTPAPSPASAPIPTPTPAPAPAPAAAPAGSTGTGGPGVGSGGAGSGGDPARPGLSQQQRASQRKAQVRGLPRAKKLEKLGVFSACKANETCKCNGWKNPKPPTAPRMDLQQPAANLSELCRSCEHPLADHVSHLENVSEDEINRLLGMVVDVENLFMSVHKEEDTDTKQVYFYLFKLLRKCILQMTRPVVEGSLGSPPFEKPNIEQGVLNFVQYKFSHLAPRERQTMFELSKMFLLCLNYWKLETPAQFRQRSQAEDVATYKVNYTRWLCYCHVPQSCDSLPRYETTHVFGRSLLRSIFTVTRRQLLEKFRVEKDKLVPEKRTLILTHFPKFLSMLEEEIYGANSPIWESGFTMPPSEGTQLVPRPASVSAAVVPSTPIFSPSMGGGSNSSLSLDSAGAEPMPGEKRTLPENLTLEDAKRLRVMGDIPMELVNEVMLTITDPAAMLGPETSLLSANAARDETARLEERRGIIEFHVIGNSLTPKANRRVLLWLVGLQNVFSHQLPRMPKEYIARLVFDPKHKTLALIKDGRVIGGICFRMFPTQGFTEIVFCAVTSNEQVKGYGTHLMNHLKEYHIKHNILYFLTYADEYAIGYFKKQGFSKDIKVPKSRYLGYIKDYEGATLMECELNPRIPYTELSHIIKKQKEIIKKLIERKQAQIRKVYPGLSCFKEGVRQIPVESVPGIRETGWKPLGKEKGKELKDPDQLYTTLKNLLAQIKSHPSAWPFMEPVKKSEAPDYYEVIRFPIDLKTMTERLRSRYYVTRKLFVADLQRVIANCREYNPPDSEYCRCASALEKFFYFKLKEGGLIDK
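Compounds, pin-transferred from DMSO stocks, meet 20nM GCN5L2 for 15 min before the reaction begins with H3(1-25) peptide (75uM) and acetyl-CoA (70uM). Thiol-reactive ThioGlo1 reports CoA release over 20 min at room temperature.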
VDR inhibitor – Inhibitors of the vitamin D receptor (VDR): qHTS; Vitamin D3 receptor (Homo sapiens), P11473; VDR-SRC2-3 peptide fluorescence polarization, 2 h; Potency, µM, inactives show max response, negative = inhibition, usual class: inhibitors; hit rate 0.93% among 400,000
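Compounds are added to VDR with labelled SRC2-3 coactivator peptide and held 2 h at room temperature. Inhibition of the VDR–peptide interaction is then read as a change in fluorescence polarization.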
TDP1 inh – qHTS Assay for Inhibitors of Tyrosyl-DNA Phosphodiesterase (TDP1). Tyrosyl-DNA phosphodiesterase 1 (Homo sapiens), Q9NUW8. recombinant TDP1, AlphaScreen DNA substrate cleavage. Potency, µM (top dose mostly 130 µM), for the others: at the top dose activity change, negative = inhibition, most hits filed as inhibitors. hit rate 0.28% among 350,000. AID 485290, 2010; further: nearly all actives have a fitted effect of over 40% in size
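AlphaScreen read-out: signal falls as enzyme removes the 3' tyrosine-FITC from a 5'-biotinylated DNA oligo (15 nM, 5 min, RT). Enzyme was E. coli-made recombinant Tdp1 at 1 nM, exposed to compound for 15 min beforehand; beads 10 ug/ml, 10 min.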
PLK1 PBD block – qHTS for Inhibitors of PLK1-PDB (polo-like kinase 1 - polo-box domain): Primary Screen; Serine/threonine-protein kinase PLK1 (Homo sapiens), P53350; Plk1 PBD binding of FITC phosphopeptide, fluorescence polarization; Potency, µM, without a hit: max response, negative = inhibition, hits mostly inhibitors; hit rate 2.8% among 360,000; AID 720504, 2013; further: series mostly up to about 57 µM; nearly all actives have a fitted effect of over 65% in size
* = called active by the depositor; ? = inconclusive; nt = no result shown; [ ] = another dose, or the depositor's remark. The call rests on the fitted dose curve; in most records, active means well fitted curve in the direction sought with a large enough effect; inconclusive means small, poorly fitted or top-dose-only effect, or another doubt; inactive means no such curve, though single readings can be large; an effect the other way counts as inactive or inconclusive. On the % scale 0 is the no-effect control and ±100 the full control effect; potency means the concentration at half of the fitted maximal effect.

SMILES	DT40 TDP1 no CPT	DT40 TDP1 CPT	KAT2A inh	VDR inhibitor	TDP1 inh	PLK1 PBD block
O=C(NC(=S)Nc1cccc(C(F)(F)F)c1)c1csnn1	?	?	-13%	?	nt	1%
COC(=O)c1[nH]c2c(c1C)C(=O)CC(c1ccc(OC)cc1)C2 (stereo not given)	?	-10%	21%	0%	nt	0%
COc1ccc(-c2c(C(C)=O)c(C)nc3sc4c(=N)n(N)cnc4c23)cc1	?	26µM*	1%	-6%	4%	-3%
O=C(NCCCN1CCOCC1)C(=O)N/N=C/c1c2ccccc2cc2ccccc12	21µM*	?	1%	-8%	6%	-6%
O=C(CN1CCc2ccccc2C1)Nc1cc(S(=O)(=O)N2CCOCC2)ccc1N1CCOCC1	23µM*	9.2µM*	-1%	-12%	8%	-7%
CN(C)CCCNc1nc(-c2ccccc2)c2c(c1C#N)CC(C)(C)OC2	?	?	0%	-12%	4%	24µM*
COc1ccccc1CNN	5.8µM*	2.6µM*	-13%	?	5%	?
CSc1ccc(/C=C/c2ccnc3ccccc23)cc1	-5%	8%	nt	nt	nt	nt
COc1cc(C(=O)Nc2cc(S(=O)(=O)N3CCOCC3)ccc2N2CCOCC2)cc(OC)c1C	?	?	nt	14%	nt	-3%
O=C(CNc1ccc(C(F)(F)F)cc1)Nc1cccc(S(=O)(=O)N2CCCC2)c1	?	-25%	-15%	3%	-6%[56.1 µM]	-11%
COc1ccc([C@H]2N[C@]3(CCCN(Cc4ccccc4)C3=O)[C@H]3C(=O)N(C)C(=O)[C@@H]23)cc1	-21%	-14%	nt	nt	nt	4%
COc1ccc(C(=O)Oc2ccc(F)cc2C(=O)/C=C/c2ccc(OC)c(OC)c2)cc1	13µM*	15µM*	-10%	-30%	8%	-14%
CSc1nc(N)nc(SCCS(=O)(=O)c2ccc(Cl)cc2)c1C#N	26µM*	21µM*	-10%	20%	-2%	-2%
Ic1ccc(Nc2nc(NCCN3CCOCC3)nc(N3CCCC3)n2)cc1	11µM*	11µM*	nt	nt	nt	nt
CCc1ccc(-c2nc(CS(=O)CC(=O)NCCCN3CCC(C)CC3)c(C)o2)cc1 (stereo not given)	?	?	-6%	-9%	1%	27µM*
CC1CCCCC1NC(=O)COC(=O)c1ccc2ncsc2c1 (stereo not given)	8%	10%	0%	-17%	1%	-1%
O=C(c1ccc(F)cc1)N1CCC(c2nc3ccccc3s2)CC1	?	-30%	-14%	4%	-3%	nt
Cn1ccnc1C(=O)C1CCCN(Cc2cn[nH]c2-c2ccc(-c3ccccc3)cc2)C1 (stereo not given)	?	?	2%	3%	0%	4%
CCOc1ccc(C(=O)NCC(=O)NCC(c2cccs2)N2CCOCC2)cc1 (stereo not given)	-24%	0%	-1%	15%	nt	2%
CCCCC[C@H](C)N1C[C@H](COCc2ccccc2)Oc2cc(N3CC[C@H](N(C)C)C3)ccc2S1(=O)=O	16µM*	?	nt	nt	nt	-5%
Cc1cccc(N=C2NC(=O)/C(=C\c3cccs3)S2)c1	9.2µM*	13µM*	-13%	-10%	6%	-19%
O=C(CCN1CCOCC1)NC1CCCN(Cc2ccccc2F)C1 (stereo not given)	18%	-9%	-2%	0%	4%	6%
S=c1[nH]nc(COc2ccccc2)n1/N=C/c1ccccc1Br	-11%	6%	-5%	-19%	nt	?
Nc1cc(S(=O)(=O)N2CCN(S(=O)(=O)c3ccc4c(c3)OCCO4)CC2)ccn1	nt	nt	nt	nt	-3%	nt
Cc1ccc(C)c(Cn2cnc3c(cnn3C(C)(C)C)c2=O)c1	18µM*	-113%	-10%	-1%	-2%	1%
SMILES	DT40 TDP1 no CPT	DT40 TDP1 CPT	KAT2A inh	VDR inhibitor	TDP1 inh	PLK1 PBD block
CC1=NN(C(=O)Cn2nc([N+](=O)[O-])c(Br)c2C)C(O)(C(F)(F)F)C1 (stereo not given)	21µM*	23µM*	0%	?	3%	-5%
O=C(Cc1cccc(C(F)(F)F)c1)Nc1ccc(S(=O)(=O)N2CCCC2)cc1	?	?	?	4%	1%	2%
COc1ccc(NC(=O)c2c(NCc3ccc(N(C)C)cc3)sc3c2CCC3)cc1	10µM*	13µM*	-4%	-6%	5%	nt
Cc1ccccc1-c1cccc([C@@H]2C[C@H]3[C@H](CON3C)CN2Cc2ccccc2)c1	16µM*	23µM*	nt	-10%	nt	-2%
Fc1c(F)c(F)c(SCn2cc(Br)cn2)c(F)c1F	?	-9%	0%	-8%	-10%	-9%
Cc1cccc(N2C(=O)C3CCCN3C2=S)c1 (stereo not given)	30%	-19%	-16%	20%	nt	13µM*
COc1ccccc1NC(=O)CSc1nc2sc(C)c(C)c2c(=O)n1C	13µM*	21µM*	-9%	10%	2%	-18%
O=C(CNc1cccc(S(=O)(=O)N2CCCC2)c1)Nc1cccc(C(F)(F)F)c1	12µM*	10µM*	-6%	-6%	1%	1%
CC(C)CC(=O)OCc1cc(=O)n2nc(C3CCCCC3)sc2n1	?	-7%	3%	0%	1%	nt
Cc1cc2c(cc(C(=O)OCC(=O)NCc3cccs3)n2C(C)C)o1	0.73µM*	0.82µM*	-3%	0%	12%	-9%
O=S(=O)(c1ccc(Cl)c(NC(=S)Nc2ccccc2N2CCOCC2)c1)N1CCOCC1	-25%	-3%	0%	-1%	1%	-10%
Cc1[nH]c2ccccc2c1SCCNC(=O)c1ccc(S(=O)(=O)N2CCCC2)cc1	?	-29%	-8%	-10%	4%	-4%
Cc1cc(C)c(NC(=S)NCCCSC2CCCCC2)c(C)c1	?	?	-13%	-2%	8%	24µM*
O=C(CSCc1ccccc1)N/N=C/c1ccc(OCC(=O)N2CCCCC2)cc1	-26%	-6%	-1%	-9%	7%	-14%
